Assay results: PubChem BioAssay (NCI)
The panel holds about 79,000 compounds, 15% with a hit somewhere; the sample as a whole holds those more often. Calls of active or inactive are those of the source. No stated cut-off is given here; in the data, active means growth inhibition above about 70%; inactive means the rest.

Experiments:
[1] = NCI Yeast Anticancer Drug Screen. Data for the rad52 strain (AID 147);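 further: 0% = growth of vehicle-treated control cultures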; conditions: S. cerevisiae rad52 mutant growth inhibition, active compounds read high
In short: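 Compounds are applied to a genetically defined yeast strain lacking normal DNA damage repair, and inhibition of growth is expressed relative to cultures given vehicle only.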

[2] = NCI Yeast Anticancer Drug Screen. Data for the wt1 strain (AID 149);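 further: 0% = growth of vehicle-treated wt1 cultures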; conditions: S. cerevisiae wt1 strain (SPY 50644) growth inhibition, active compounds read high
In short: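 Readout: yeast growth inhibition, normalised to vehicle controls, in the wt1 strain exposed to test compounds.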

[3] = NCI Yeast Anticancer Drug Screen. Data for the rad50EPP+ strain (AID 151);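 further: 0% = growth of vehicle-treated control cultures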; conditions: S. cerevisiae rad50 mutant strain, active compounds read high
In short: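 Compounds were applied to the rad50EPP+ yeast strain, which bears a defined DNA repair alteration, and growth inhibition was determined relative to vehicle-treated cultures.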

[4] = NCI Yeast Anticancer Drug Screen. Data for the mgt1 strain (AID 153); conditions: S. cerevisiae mgt1 mutant growth inhibition, active compounds read high
In short: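 Strain: mgt1 yeast, one of a set carrying defined DNA damage repair or cell cycle control alterations. Compound-treated growth compared with vehicle.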

[5] = NCI Yeast Anticancer Drug Screen. Data for the rad50 strain (AID 155);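 further: 0% = growth of vehicle-only cultures of the same strain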; conditions: S. cerevisiae rad50 strain growth inhibition, active compounds read high
In short: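 Compounds were tested on a yeast strain with an engineered DNA damage repair alteration; the reported value is growth inhibition normalised to vehicle treatment.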

[6] = NCI Yeast Anticancer Drug Screen. Data for the rad14 strain (AID 159);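 further: 0% = growth of vehicle-treated control cultures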; conditions: S. cerevisiae rad14 strain growth inhibition, active compounds read high
In short: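 Compound-treated yeast with a defined DNA-repair lesion; growth inhibition normalised to vehicle-treated cultures.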

[7] = NCI Yeast Anticancer Drug Screen. Data for the sgs1 mgt1 strain (AID 161);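 further: 0% = growth of cultures given vehicle only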; conditions: S. cerevisiae sgs1 mgt1 strain, active compounds read high
In short: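 Read-out: growth inhibition vs vehicle controls. Cells: mutant yeast strain deficient in DNA damage repair.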

[8] = NCI Yeast Anticancer Drug Screen. Data for the CLN2oe strain (AID 163);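 further: 0% = growth of vehicle-only control cultures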; conditions: S. cerevisiae CLN2oe strain, active compounds read high
In short: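 Growth of a genetically modified yeast strain is measured after compound exposure and compared with cultures given vehicle alone.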

[9] = NCI Yeast Anticancer Drug Screen. Data for the cln2 rad14 strain (AID 165);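 further: 0% = growth equal to vehicle treated cultures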; conditions: S. cerevisiae cln2 rad14 strain, active compounds read high
In short: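 Compounds are applied to the cln2 rad14 yeast strain, and growth is then compared with that of vehicle-treated cultures to give inhibition.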

[10] = NCI Yeast Anticancer Drug Screen. Data for the wt2 strain (AID 169);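 further: 0% = growth of vehicle-treated yeast cultures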; conditions: S. cerevisiae wt2 strain growth inhibition, active compounds read high
In short: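 This strain belongs to a panel of yeast strains with defined genetic alterations in DNA damage repair or cell cycle control. Compounds are applied, and growth inhibition is measured against vehicle-treated cultures.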

[11] = NCI Yeast Anticancer Drug Screen. Data for the mlh1 strain (AID 171);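 further: 0% = growth of vehicle-treated control cultures of the same strain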; conditions: S. cerevisiae mlh1 strain growth inhibition, active compounds read high
In short: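 Growth of the mutant yeast strain after compound exposure, expressed as inhibition relative to vehicle-only controls.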

[12] = NCI Yeast Anticancer Drug Screen. Data for the sgs1 strain (AID 173);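 further: 0% = growth of vehicle-only control cultures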; conditions: S. cerevisiae sgs1 mutant, active compounds read high
In short: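 Growth of a yeast strain bearing a defined genetic alteration is measured after compound treatment. Inhibition is expressed relative to vehicle-only controls.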

[13] = NCI Yeast Anticancer Drug Screen. Data for the mlh1 rad18 strain (AID 175); conditions: S. cerevisiae mlh1 rad18 strain growth inhibition, active compounds read high
In short: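 Read-out is yeast growth inhibition, calculated against vehicle-only controls. The compound was applied to a strain engineered with DNA damage repair alterations.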

[14] = NCI Yeast Anticancer Drug Screen. Data for the rad18 strain (AID 177); conditions: S. cerevisiae rad18 mutant growth inhibition, active compounds read high
In short: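 Growth of the mutant yeast strain after compound exposure, normalised to vehicle-only cultures.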

[15] = NCI Yeast Anticancer Drug Screen. Data for the mec2-1 strain (AID 157); conditions: S. cerevisiae mec2-1 strain, active compounds read high
In short: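 Strain: mec2-1 (DNA repair/cell cycle alteration). Compound exposure, then growth measured; inhibition expressed relative to vehicle.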

[16] = NCI Yeast Anticancer Drug Screen. Data for the bub3 strain (AID 167); conditions: S. cerevisiae bub3 mutant strain, active compounds read high
In short: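 Growth of a checkpoint-deficient yeast mutant is measured after compound exposure. Values represent inhibition relative to vehicle.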

[17] = at 5.0 µM (retest, dose inferred, filed as 0.5)
[18] = at 50.0 µM (retest, dose inferred, filed as 5.0)

Measured: growth inhibition

NC(N)=NC(N)=Nc1ccccc1 (tested in a mixture with another compound)
active: [10]; at 100.0 µM 77% | [12]; at 100.0 µM 90%
inactive: [1]; at 1.2 µM -3% | [1]; at 3.7 µM -5% | [1]; at 11.0 µM -7% | [1]; at 33.0 µM 2% | [1]; at 100.0 µM 48% | [2]; at 1.2 µM -1% | [2]; at 3.7 µM -1% | [2]; at 11.0 µM 0% | [2]; at 33.0 µM 11% | [2]; at 100.0 µM 32% | [3]; at 1.2 µM -1% | [3]; at 3.7 µM -2% | [3]; at 11.0 µM -16% | [3]; at 33.0 µM -9% | [3]; at 100.0 µM 18% | [4]; at 1.2 µM -1% | [4]; at 3.7 µM -2% | [4]; at 11.0 µM 0% | [4]; at 33.0 µM 6% | [4]; at 100.0 µM 41% | [5]; at 1.2 µM 2% | [5]; at 3.7 µM -3% | [5]; [17] -2% | [5]; at 11.0 µM 1% | [5]; at 33.0 µM 1% | [5]; [18] 7% | [5]; at 50.0 µM 56.6% | [5]; at 100.0 µM 55% | [6]; at 1.2 µM -1% | [6]; at 3.7 µM -15% | [6]; at 11.0 µM -11% | [6]; at 33.0 µM -19% | [6]; at 100.0 µM 60% | [7]; [17] 3% | [7]; [18] -6% | [7]; at 50.0 µM 66.8% | [8]; at 1.2 µM -2% | [8]; at 3.7 µM -6% | [8]; at 11.0 µM -13% | [8]; at 33.0 µM -1% | [8]; at 100.0 µM 37% | [9]; [17] 33% | [9]; [18] -77% | [9]; at 50.0 µM 23.6% | [10]; at 1.2 µM -1% | [10]; at 3.7 µM -1% | [10]; at 11.0 µM 3% | [10]; at 33.0 µM 20% | [11]; at 1.2 µM 5% | [11]; at 3.7 µM 4% | [11]; at 11.0 µM 5% | [11]; at 33.0 µM -13% | [11]; at 100.0 µM 41% | [12]; at 1.2 µM 2% | [12]; at 3.7 µM 7% | [12]; at 11.0 µM 20% | [12]; at 33.0 µM 49% | [13]; [17] -4% | [13]; [18] -9% | [13]; at 50.0 µM 47% | [14]; at 1.2 µM 3% | [14]; at 3.7 µM -3% | [14]; at 11.0 µM 3% | [14]; at 33.0 µM 6% | [14]; at 100.0 µM 61%

O=[N+]([O-])/C=C/c1cc2ccc3ccccc3c2[nH]1
inactive: [1]; at 1.2 µM 27% | [1]; at 3.7 µM 66% | [2]; at 1.2 µM 9% | [2]; at 3.7 µM 19% | [2]; at 11.0 µM 41% | [4]; at 1.2 µM 15% | [4]; at 3.7 µM 55% | [5]; at 1.2 µM 39% | [5]; [17] 63% | [15]; at 1.2 µM 20% | [15]; at 3.7 µM 33% | [15]; [17] 55% | [15]; at 11.0 µM 63% | [8]; at 1.2 µM 0% | [8]; at 3.7 µM 12% | [8]; at 11.0 µM 31% | [8]; at 33.0 µM 63% | [9]; [17] -6% | [16]; at 1.2 µM 12% | [16]; at 3.7 µM 28% | [16]; [17] 50% | [16]; at 11.0 µM 58% | [10]; at 1.2 µM 26% | [10]; at 3.7 µM 57% | [11]; at 1.2 µM 25% | [11]; at 3.7 µM 50% | [14]; at 1.2 µM 61%
active: [1]; at 11.0 µM 83% | [1]; at 33.0 µM 88% | [1]; at 100.0 µM 88% | [2]; at 33.0 µM 79% | [2]; at 100.0 µM 93% | [3]; at 1.2 µM 91% | [3]; at 3.7 µM 94% | [3]; at 11.0 µM 94% | [3]; at 33.0 µM 93% | [3]; at 100.0 µM 87% | [4]; at 11.0 µM 81% | [4]; at 33.0 µM 95% | [4]; at 100.0 µM 93% | [5]; at 3.7 µM 70% | [5]; at 11.0 µM 78% | [5]; at 33.0 µM 83% | [5]; [18] 96% | [5]; at 50.0 µM 95.8% | [5]; at 100.0 µM 82% | [15]; at 33.0 µM 88% | [15]; [18] 98% | [15]; at 50.0 µM 98.8% | [15]; at 100.0 µM 93% | [7]; [17] 88% | [7]; [18] 97% | [7]; at 50.0 µM 98.7% | [8]; at 100.0 µM 87% | [9]; [18] 83% | [9]; at 50.0 µM 97.2% | [16]; at 33.0 µM 86% | [16]; [18] 96% | [16]; at 50.0 µM 98.8% | [16]; at 100.0 µM 91% | [10]; at 11.0 µM 87% | [10]; at 33.0 µM 95% | [10]; at 100.0 µM 93% | [11]; at 11.0 µM 83% | [11]; at 33.0 µM 93% | [11]; at 100.0 µM 93% | [13]; [17] 84% | [13]; [18] 94% | [13]; at 50.0 µM 98% | [14]; at 3.7 µM 86% | [14]; at 11.0 µM 90% | [14]; at 33.0 µM 92% | [14]; at 100.0 µM 87%

c1ccc2c(c1)N=C1CCCC3CCCC123 (stereo not drawn)
inactive: [1]; at 1.2 µM 3% | [1]; at 3.7 µM 4% | [1]; at 11.0 µM 11% | [1]; at 33.0 µM 56% | [2]; at 1.2 µM -2% | [2]; at 3.7 µM 2% | [2]; at 11.0 µM 7% | [2]; at 33.0 µM -1% | [3]; at 1.2 µM -9% | [3]; at 3.7 µM -14% | [3]; at 11.0 µM -11% | [3]; at 33.0 µM 5% | [3]; at 100.0 µM 68% | [4]; at 1.2 µM 1% | [4]; at 3.7 µM 1% | [4]; at 11.0 µM 6% | [4]; at 33.0 µM 21% | [5]; at 1.2 µM -2% | [5]; at 3.7 µM 2% | [5]; [17] -161% | [5]; at 11.0 µM 11% | [5]; at 33.0 µM 32% | [5]; [18] 63% | [15]; at 1.2 µM -2% | [15]; at 3.7 µM 1% | [15]; [17] -46% | [15]; at 11.0 µM -15% | [15]; at 33.0 µM 25% | [15]; [18] 65% | [7]; [17] -57% | [7]; [18] 60% | [8]; at 1.2 µM -3% | [8]; at 3.7 µM -1% | [8]; at 11.0 µM 4% | [8]; at 33.0 µM 15% | [9]; [17] -67% | [9]; [18] -26% | [9]; at 50.0 µM 23.6% | [16]; at 1.2 µM -2% | [16]; at 3.7 µM 10% | [16]; [17] -50% | [16]; at 11.0 µM 22% | [16]; at 33.0 µM 61% | [16]; [18] 61% | [11]; at 1.2 µM 6% | [11]; at 3.7 µM 3% | [11]; at 11.0 µM 3% | [11]; at 33.0 µM 3% | [12]; at 1.2 µM -1% | [12]; at 3.7 µM 9% | [12]; at 11.0 µM 12% | [12]; at 33.0 µM 16% | [13]; [17] -133% | [13]; [18] 12%
active: [1]; at 100.0 µM 98% | [2]; at 100.0 µM 97% | [4]; at 100.0 µM 98% | [5]; at 50.0 µM 91% | [5]; at 100.0 µM 98% | [15]; at 50.0 µM 89.6% | [15]; at 100.0 µM 99% | [7]; at 50.0 µM 83.7% | [8]; at 100.0 µM 98% | [16]; at 50.0 µM 91.4% | [16]; at 100.0 µM 98% | [11]; at 100.0 µM 97% | [12]; at 100.0 µM 99% | [13]; at 50.0 µM 90.8%
